In the supplement of paper PMC6089552:
Where “and” joins values, the source holds several entries; their conditions need not be identical. Equal values may be shown once. About 300 (9.4%) of roughly 3,200 compounds showed activity. The sample as a whole holds a higher share of actives than the screen did.

Tested on: A673/TR/shEF
Assay: cell viability (LOESS-normalised, relative to median of negative controls) (log2 ratio); higher = more viable cells (less compound effect), active = hit call of the paper (over 3 MAD below the median)
Details: treatment time: 72 h
Outline: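 A673/TR/shEF Ewing sarcoma cells (1,500 per well, 384-well plates) were grown with or without doxycycline to induce EWS-FLI1 shRNA knockdown, starting 24 h before compounds. Library compounds at two or more concentrations, with DMSO controls, were added for three days. Cell viability was read by CellTiter-Glo luminescence on an Envision reader, then LOESS-corrected per plate, divided by the median of negative controls and log2-transformed. Hits were wells at least three median absolute deviations from the median of all screened wells.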

[1] = 0.25 µM, library screen: screen1, EWS-FLI1 expression: high (no doxycycline)
[2] = 0.25 µM, library screen: screen1, EWS-FLI1 expression: low (doxycycline-induced shRNA knockdown)
[3] = 2.5 µM, library screen: screen1, EWS-FLI1 expression: high (no doxycycline)
[4] = 2.5 µM, library screen: screen1, EWS-FLI1 expression: low (doxycycline-induced shRNA knockdown)
[5] = 0.025 µM, library screen: screen2, EWS-FLI1 expression: high (no doxycycline)
[6] = 0.025 µM, library screen: screen2, EWS-FLI1 expression: low (doxycycline-induced shRNA knockdown)
[7] = 0.103 µM, library screen: screen3, EWS-FLI1 expression: high (no doxycycline)
[8] = 0.103 µM, library screen: screen3, EWS-FLI1 expression: low (doxycycline-induced shRNA knockdown)
[9] = 0.25 µM, library screen: screen2, EWS-FLI1 expression: high (no doxycycline)
[10] = 0.25 µM, library screen: screen2, EWS-FLI1 expression: low (doxycycline-induced shRNA knockdown)
[11] = 0.308 µM, library screen: screen3, EWS-FLI1 expression: high (no doxycycline)
[12] = 0.308 µM, library screen: screen3, EWS-FLI1 expression: low (doxycycline-induced shRNA knockdown)
[13] = 0.926 µM, library screen: screen3, EWS-FLI1 expression: high (no doxycycline)
[14] = 0.926 µM, library screen: screen3, EWS-FLI1 expression: low (doxycycline-induced shRNA knockdown)
[15] = 2.5 µM, library screen: screen2, EWS-FLI1 expression: high (no doxycycline)
[16] = 2.5 µM, library screen: screen2, EWS-FLI1 expression: low (doxycycline-induced shRNA knockdown)
[17] = 2.8 µM, library screen: screen3, EWS-FLI1 expression: high (no doxycycline)
[18] = 2.8 µM, library screen: screen3, EWS-FLI1 expression: low (doxycycline-induced shRNA knockdown)
[19] = 8.3 µM, library screen: screen3, EWS-FLI1 expression: high (no doxycycline)
[20] = 8.3 µM, library screen: screen3, EWS-FLI1 expression: low (doxycycline-induced shRNA knockdown)
[21] = 25 µM, library screen: screen2, EWS-FLI1 expression: high (no doxycycline)
[22] = 25 µM, library screen: screen2, EWS-FLI1 expression: low (doxycycline-induced shRNA knockdown)
[23] = 25 µM, library screen: screen3, EWS-FLI1 expression: high (no doxycycline)
[24] = 25 µM, library screen: screen3, EWS-FLI1 expression: low (doxycycline-induced shRNA knockdown)

Measured: cell viability (log2)

COC(=O)c1c(OC)cc2c(c1C)Oc1c(Cl)c(OC(C)=O)c(Cl)c(C)c1C(=O)O2
inactive: [1] 0.0846 | [2] 0.126 | [3] 0.0897 | [4] 0.152

COC(=O)C1=C(C)N=c2sc(=Cc3cccnc3)c(=O)n2C1c1ccccc1 (configuration not stated)
inactive: [1] 0.123 | [2] 0.0677 | [3] 0.0796 | [4] 0.107

O=c1nc[nH]c2nc[nH]c12
inactive: [1] 0.00725 | [2] -0.0191 | [3] 0.152 | [4] 0.0891

Cn1c(=O)c2[nH]cnc2n(C)c1=O
inactive: [7] 0.139 | [8] 0.0982 | [1] 0.0899 | [2] 0.0721 | [9] 0.105 and -0.0181 | [10] 0.0369 and 0.0406 | [11] 0.11 | [12] 0.14 | [13] 0.146 | [14] 0.0819 | [3] 0.127 | [4] 0.0623 | [15] 0.259 and 0.0738 | [16] 0.0969 and 0.00951 | [17] 0.155 | [18] 0.129 | [19] 0.11 | [20] 0.0762 | [23] 0.117 | [24] 0.0984

O=C(/C=C/c1ccc(-c2cccc(Cl)c2)o1)c1ccco1
inactive: [1] 0.127 | [2] 0.15 | [3] 0.147 | [4] 0.194

S=c1nc[nH]c2nc[nH]c12
active: [3] -0.186 | [21] -0.312 | [23] -0.314
inactive: [5] 0.182 | [6] 0.0993 | [7] 0.0192 | [8] 0.0459 | [1] -0.0045 | [2] -0.00406 | [9] 0.161 | [10] 0.00291 | [11] 0.144 | [12] 0.158 | [13] 0.0964 | [14] 0.0595 | [4] 0.0219 | [15] -0.00564 | [16] 0.0787 | [17] 0.036 | [18] 0.0694 | [19] -0.147 | [20] 0.036 | [22] 0.0432 | [24] 0.056

Cn1c(=O)[nH]c2nc[nH]c2c1=O
inactive: [1] 0.0262 | [2] 0.135 | [3] 0.103 | [4] 0.0812

Nc1nc(=S)c2[nH]cnc2[nH]1
active: [3] -0.318 | [15] -0.33 | [19] -0.323 | [21] -0.96 | [22] -0.163 | [23] -0.834
inactive: [5] 0.0835 | [6] 0.0155 | [7] 0.132 | [8] 0.0451 | [1] 0.0575 | [2] 0.137 | [9] 0.0679 | [10] 0.0691 | [11] 0.156 | [12] 0.137 | [13] 0.118 | [14] 0.102 | [4] 0.0456 | [16] -0.0263 | [17] 0.0258 | [18] 0.111 | [20] 0.0181 | [24] 0.027

COc1cc2ccc(=O)oc2c(OC)c1OC
inactive: [1] 0.24 | [2] 0.119 | [3] 0.156 | [4] 0.115

CC(C)/C(O)=C1/C(=O)O[C@@H](c2ccoc2)[C@]2(C)C(O)[C@@H](O)[C@@]34OC5(C)OC67CC(C)(C(O)[C@]6(O)[C@@H](O)[C@]3(O5)C12)[C@H](CC(=O)O)[C@]74C (some centres not stated)
inactive: [1] 0.0599 | [2] 0.0645 | [3] 0.0749 | [4] 0.047

COC(=O)C1=C(C)NC2=C(C(=O)CCC2)C1c1coc2ccccc2c1=O (configuration not stated)
inactive: [1] 0.109 | [2] 0.0579 | [3] 0.125 | [4] 0.0379

CC(=O)O[C@@H]1CC2C(C)(C)[C@@H](O)CC[C@]2(C)C2CC[C@@]3(C)[C@H](c4ccoc4)OC(=O)[C@H]4O[C@]43[C@@]21C (some centres not stated)
inactive: [1] 0.0735 | [2] 0.138 | [3] 0.203 | [4] 0.158

CCOc1cc(/C=C2\SC(=S)N(CCS(=O)(=O)O)C2=O)ccc1O
inactive: [1] -0.00487 | [2] 0.0852 | [3] 0.0865 | [4] 0.0812

CN1CCN(c2nc3ccccn3c(=O)c2/C=C2\SC(=S)N(CCc3ccccc3)C2=O)CC1
inactive: [1] -0.00293 | [2] 0.00861 | [3] 0.0344 | [4] 0.124

C[C@H](CCC(=O)O)[C@H]1CC[C@H]2[C@@H]3CC[C@@H]4CCCC[C@]4(C)[C@H]3CC[C@]12C
inactive: [1] 0.0641 | [2] -0.0159 | [3] 0.109 | [4] -0.0358

C/C=C(/C)C(=O)O[C@H]1[C@H](OC(C)=O)[C@]2(CO)[C@H](O)C[C@]3(C)C(=CC[C@@H]4[C@@]5(C)CC[C@H](O[C@@H]6O[C@H](C(=O)O)[C@@H](O[C@@H]7O[C@H](CO)[C@@H](O)[C@H](O)[C@H]7O)[C@H](O)[C@H]6O[C@@H]6O[C@H](CO)[C@@H](O)[C@H](O)[C@H]6O)[C@](C)(CO)[C@@H]5CC[C@]43C)[C@@H]2CC1(C)C.C/C=C(\C)C(=O)O[C@H]1[C@H](OC(C)=O)[C@@]2(CO)C(CC1(C)C)C1=CCC3[C@@]4(C)CC[C@H](O[C@@H]5O[C@H](C(=O)O)[C@@H](O[C@@H]6O[C@H](CO)[C@@H](O)[C@H](O)[C@H]6O)[C@H](O)[C@H]5O[C@@H]5O[C@H](CO)[C@@H](O)[C@H](O)[C@H]5O)[C@](C)(CO)C4CC[C@@]3(C)[C@]1(C)C[C@H]2O
inactive: [1] 0.0112 | [2] -0.0408 | [3] 0.0934 | [4] 0.0403

CCC1(O)CC2CN(CCc3c([nH]c4ccccc34)[C@@](C(=O)OC)(c3cc4c(cc3OC)N(C)C3[C@]45CCN4CC=C[C@@](CC)([C@@H](OC(C)=O)[C@]3(O)C(=O)OC)[C@H]45)C2)C1 (some centres not stated)
active: [9] -3.54 | [10] -0.483 | [15] -3.67 | [16] -0.537

CCC1=C[C@@H]2CN(C1)Cc1c([nH]c3ccccc13)[C@@](C(=O)OC)(c1cc3c(cc1OC)N(C)[C@H]1[C@@](O)(C(=O)OC)[C@H](OC(C)=O)[C@]4(CC)C=CCN5CC[C@]31[C@@H]54)C2
active: [7] -4.31 | [8] -1.05 | [11] -3.96 | [12] -1.11 | [13] -4.31 | [14] -0.811 | [17] -4.31 | [18] -0.798 | [19] -3.91 | [20] -0.769 | [23] -3.44 | [24] -0.836

CC[C@]1(O)C[C@H]2CN(CCc3c([nH]c4ccccc34)[C@@](C(=O)OC)(c3cc4c(cc3OC)N(C=O)[C@H]3[C@@](O)(C(=O)OC)[C@H](OC(C)=O)[C@]5(CC)C=CCN6CC[C@]43[C@@H]65)C2)C1
active: [7] -3.56 | [8] -0.748 | [9] -2.87 | [10] -0.436 | [11] -3.82 | [12] -0.668 | [13] -3.92 | [14] -0.728 | [15] -2.88 | [16] -0.517 | [17] -3.8 | [18] -0.704 | [19] -3.93 | [20] -0.847 | [23] -3.66 | [24] -0.84
